Results published in the supplement of paper PMC9177965.

system: HT29 RNF43 G659fs (RNF43 659mut, CRISPR-edited); assay: cell viability activity relative to DMSO (negative = inhibition); higher = more viable cells (less growth inhibition); conditions: 5 µM; 96 h
Description: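 Broad Repurposing Library primary screen at a single dose of 5 uM. HT29 sg-Ctrl and HT29 RNF43 G659fs CRISPR-edited isogenic cells were seeded at 2500 cells/well in 384-well plates in duplicate and treated for 96 h. Viability was read by CellTiter-Glo and reported as % activity relative to DMSO, with MG132 as the positive control (negative = growth inhibition).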

Compared with `N#Cc1cn([C@@H]2O[C@H](CO)[C@@H](O)[C@H]2O)c2ncnc(N)c12`, `C[C@@H]1O[C@@H](O[C@@H]2C=C3CC[C@@H]4[C@H](CC[C@]5(C)[C@@H](c6ccc(=O)oc6)CC[C@]45O)[C@@]3(C)CC2)[C@H](O)[C@H](O)[C@H]1O` is higher in cell viability activity: -94.2% for the first, -81.8% for the second.

Going from `O=C(C[C@H]1NCCC[C@@H]1O)Cn1cnc2cc(Br)c(Cl)cc2c1=O` to `O=Cc1cn(Cc2ccc(Cl)cc2)c2ccccc12`, the cell viability activity rises from -91.6% to -38.7%.

Compared with `O=C1C=C2C=C[C@@H]3C[C@@]2(O1)[C@H]1CCCCN31`, `C[C@]12CC[C@H]3[C@@H](CC[C@]4(O)C[C@@H](O)CC[C@]34C=O)[C@@]1(O)CC[C@@H]2C1=CC(=O)OC1` is lower in cell viability activity: -29.8% for the first, -81.8% for the second.

Compared with `CC[C@@H]1/C=C/C=C/C[C@H](C)[C@H](O)[C@](C)(O)C(=O)[C@H](C)[C@@H](O)[C@H](C)C(=O)[C@H](C)[C@@H](O)[C@H](C)/C=C/C(=O)O[C@H]2[C@@H](C)[C@@H](CC1)O[C@@]1(CC[C@@H](C)[C@@H](C[C@H](C)O)O1)[C@@H]2C`, `C/C(=C\c1csc(C)n1)[C@@H]1C[C@@H]2O[C@]2(C)CCC[C@H](C)[C@H](O)[C@@H](C)C(=O)C(C)(C)[C@@H](O)CC(=O)O1` is lower in cell viability activity: -38.4% for the first, -51.7% for the second.

Going from `C/C1=C/C[C@@H](/C(C)=C/c2csc(C)n2)OC(=O)C[C@H](O)C(C)(C)C(=O)[C@H](C)[C@@H](O)[C@@H](C)CCC1` to `COC(=O)C[C@](O)(CCC(C)(C)O)C(=O)O[C@@H]1C(OC)=C[C@]23CCCN2CCc2cc4c(cc2[C@H]13)OCO4`, the cell viability activity falls from -63.7% to -89.5%.

Going from `Cc1sc2c(c1C)C(c1ccc(Cl)cc1)=N[C@@H](CC(=O)Nc1ccc(O)cc1)c1nnc(C)n1-2` to `COC(=O)NC(=S)Nc1ccccc1NC(=S)NC(=O)OC`, the cell viability activity rises from -56.2% to -31.4%.

`Cn1c(COP(=O)(NCCBr)NCCBr)cnc1[N+](=O)[O-]` gave a cell viability activity of -53.2%.
